# Data reported in ChEMBL document CHEMBL3988442, “University of Dundee, Small-Polar-MMV Screening Library” (2021).
# For some of these results: Potency and affinity values are given separately.
# How the values were obtained:
# Set-up in all cases: scale not given: direction of the effect not stated beside the values
# [1] = biological target: Protein translocase subunit SecA (Escherichia coli (strain K12)) (UniProt P10408); experiment: Assay to Identify E. coli SecA ATPase Inhibitors; assay type: functional; conditions: 30 µM
# Sequence of Protein translocase subunit SecA (Escherichia coli (strain K12)) (P10408 whole entry): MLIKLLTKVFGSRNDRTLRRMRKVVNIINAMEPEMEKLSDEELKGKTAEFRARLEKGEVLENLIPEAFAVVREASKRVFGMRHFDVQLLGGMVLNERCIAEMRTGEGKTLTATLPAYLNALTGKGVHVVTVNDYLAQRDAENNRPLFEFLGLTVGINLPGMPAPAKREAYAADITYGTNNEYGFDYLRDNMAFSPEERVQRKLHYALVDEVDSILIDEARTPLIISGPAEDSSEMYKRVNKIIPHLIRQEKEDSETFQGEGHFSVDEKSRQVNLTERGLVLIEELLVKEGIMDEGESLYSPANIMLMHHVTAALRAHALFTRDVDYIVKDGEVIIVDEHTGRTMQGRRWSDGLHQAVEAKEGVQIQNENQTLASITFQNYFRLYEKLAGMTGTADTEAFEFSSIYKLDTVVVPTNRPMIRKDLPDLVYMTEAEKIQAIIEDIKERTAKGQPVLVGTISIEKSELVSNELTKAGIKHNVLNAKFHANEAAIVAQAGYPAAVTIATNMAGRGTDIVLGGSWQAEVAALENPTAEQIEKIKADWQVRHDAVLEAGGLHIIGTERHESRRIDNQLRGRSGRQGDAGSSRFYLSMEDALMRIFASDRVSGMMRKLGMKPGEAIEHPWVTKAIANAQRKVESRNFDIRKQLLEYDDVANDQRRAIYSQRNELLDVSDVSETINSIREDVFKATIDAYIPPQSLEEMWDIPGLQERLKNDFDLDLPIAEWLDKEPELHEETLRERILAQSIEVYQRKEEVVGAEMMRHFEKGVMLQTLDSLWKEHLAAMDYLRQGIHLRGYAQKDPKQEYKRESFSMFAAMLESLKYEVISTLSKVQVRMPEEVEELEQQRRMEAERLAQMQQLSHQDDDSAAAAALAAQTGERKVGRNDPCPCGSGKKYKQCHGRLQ
# [2] = biological target: T1, Ubiquitin-activating enzyme e1, putative (Leishmania donovani (strain BPK282A1)) (UniProt E9BSI1); experiment: Leishmania donovani Ubiquitin Activating Enzyme (LdE1); assay type: functional; conditions: 30 µM
# T1 sequence (whole entry): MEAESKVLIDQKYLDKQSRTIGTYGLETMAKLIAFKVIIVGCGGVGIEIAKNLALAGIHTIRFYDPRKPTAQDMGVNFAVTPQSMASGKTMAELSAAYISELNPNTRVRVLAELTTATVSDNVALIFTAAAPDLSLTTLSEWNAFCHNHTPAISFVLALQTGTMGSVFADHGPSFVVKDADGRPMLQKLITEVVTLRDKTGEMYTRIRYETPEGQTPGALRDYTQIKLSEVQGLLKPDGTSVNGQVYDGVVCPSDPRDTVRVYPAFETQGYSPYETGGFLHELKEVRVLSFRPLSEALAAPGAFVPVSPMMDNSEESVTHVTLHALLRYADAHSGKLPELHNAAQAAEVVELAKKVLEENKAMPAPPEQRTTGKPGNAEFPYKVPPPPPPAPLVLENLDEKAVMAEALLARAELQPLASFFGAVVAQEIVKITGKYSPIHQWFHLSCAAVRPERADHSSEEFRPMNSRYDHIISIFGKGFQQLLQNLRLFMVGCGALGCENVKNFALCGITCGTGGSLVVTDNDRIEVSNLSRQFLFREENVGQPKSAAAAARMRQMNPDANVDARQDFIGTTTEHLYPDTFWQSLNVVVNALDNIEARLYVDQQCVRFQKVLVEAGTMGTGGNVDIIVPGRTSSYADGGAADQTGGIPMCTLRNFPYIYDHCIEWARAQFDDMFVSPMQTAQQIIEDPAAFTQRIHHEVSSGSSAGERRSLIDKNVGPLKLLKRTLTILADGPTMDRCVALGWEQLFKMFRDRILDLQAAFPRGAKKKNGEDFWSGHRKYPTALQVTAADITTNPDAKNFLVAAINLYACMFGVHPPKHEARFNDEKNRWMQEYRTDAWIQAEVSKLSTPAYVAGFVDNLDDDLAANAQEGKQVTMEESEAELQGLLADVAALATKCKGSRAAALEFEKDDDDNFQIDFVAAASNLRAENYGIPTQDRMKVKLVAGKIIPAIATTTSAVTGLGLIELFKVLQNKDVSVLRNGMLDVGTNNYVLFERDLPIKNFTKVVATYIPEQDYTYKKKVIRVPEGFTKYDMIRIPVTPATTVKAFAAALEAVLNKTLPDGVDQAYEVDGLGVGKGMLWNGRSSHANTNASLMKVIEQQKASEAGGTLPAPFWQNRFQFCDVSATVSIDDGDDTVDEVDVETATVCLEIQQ
# [3] = biological target: AMP-activated protein kinase, AMPK (Homo sapiens) (UniProt P54646+O43741+P54619+Q9UGJ0+Q9Y478+Q13131+Q9UGI9); experiment: AMP-dependent Kinase enzyme assay. An in vitro enzyme assay that detects ADP turnover that is directly proportional to AMPK activity. This uses naive AMPK that is activated during the assay with MK-8722; assay type: functional; conditions: 30 µM
# [4] = biological target: Sialic acid-binding Ig-like lectin 9 (Homo sapiens) (UniProt Q9Y336); experiment: Hs-Siglec9 ALPHAscreen SOP 20170721; conditions: 10 µM
# Sequence of Sialic acid-binding Ig-like lectin 9 (Homo sapiens) (Q9Y336 whole entry): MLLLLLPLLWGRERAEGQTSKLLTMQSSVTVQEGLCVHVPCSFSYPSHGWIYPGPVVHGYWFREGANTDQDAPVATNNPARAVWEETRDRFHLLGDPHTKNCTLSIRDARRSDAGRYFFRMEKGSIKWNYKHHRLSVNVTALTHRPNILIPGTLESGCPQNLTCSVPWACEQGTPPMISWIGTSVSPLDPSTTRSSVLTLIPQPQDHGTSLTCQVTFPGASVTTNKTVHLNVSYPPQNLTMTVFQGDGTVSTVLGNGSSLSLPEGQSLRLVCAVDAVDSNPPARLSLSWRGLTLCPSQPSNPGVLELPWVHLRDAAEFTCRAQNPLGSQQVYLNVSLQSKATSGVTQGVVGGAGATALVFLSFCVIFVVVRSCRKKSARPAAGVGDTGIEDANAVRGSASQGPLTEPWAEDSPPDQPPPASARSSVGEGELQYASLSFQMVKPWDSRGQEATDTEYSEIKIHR
# Trypanosoma cruzi = experiment: Trypanosoma cruzi phosphomannomutase and mannose-1-phosphate guanylyltransferase assay; assay type: functional; conditions: 10 µM
# [5] = biological target: T2, Arginase-2, mitochondrial (Homo sapiens) (UniProt P78540); experiment: in vitro enzyme assay to detect the production of urea directly proportional to the activity of Arginase II; assay type: functional; conditions: 33.3 µM; further: in the data most compounds retested in dose-response had high values
# T2 sequence (whole entry): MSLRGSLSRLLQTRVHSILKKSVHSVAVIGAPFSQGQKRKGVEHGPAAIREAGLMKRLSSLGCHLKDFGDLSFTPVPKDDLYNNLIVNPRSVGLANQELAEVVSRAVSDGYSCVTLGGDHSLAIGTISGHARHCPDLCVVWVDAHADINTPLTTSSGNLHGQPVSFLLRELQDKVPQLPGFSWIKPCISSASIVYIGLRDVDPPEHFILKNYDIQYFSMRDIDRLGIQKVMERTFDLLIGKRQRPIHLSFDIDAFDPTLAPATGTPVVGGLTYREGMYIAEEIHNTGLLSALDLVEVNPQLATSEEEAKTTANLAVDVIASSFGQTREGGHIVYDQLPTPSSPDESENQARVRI
# [6] = biological target: T3, Proteasome subunit beta (Trypanosoma cruzi) (UniProt O96673); experiment: Trypanosoma cruzi proteasome chymotrypsin-like activity (TcProtChymo) assay.; further: in the data most compounds retested in dose-response had high values; assay type: functional; conditions: 9.37 µM
# T3 sequence (whole entry): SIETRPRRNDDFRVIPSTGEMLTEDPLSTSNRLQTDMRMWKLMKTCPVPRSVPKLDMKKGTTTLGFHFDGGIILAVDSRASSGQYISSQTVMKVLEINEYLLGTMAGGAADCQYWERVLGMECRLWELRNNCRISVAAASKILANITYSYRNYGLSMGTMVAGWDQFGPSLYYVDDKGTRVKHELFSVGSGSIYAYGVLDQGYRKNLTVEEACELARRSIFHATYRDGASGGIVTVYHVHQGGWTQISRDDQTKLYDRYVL
# Homo sapiens = organism: Homo sapiens; experiment: To identify inhibition of the IFN signalling (Jak-Stat) pathway via expression of an eGFP reporter gene under the control of an IFN-stimulated response element (ISRE) containing MxA promoter.; assay type: functional; conditions: 30 µM
# [7] = biological target: T4, Tyrosyl-tRNA synthetase, putative (Trypanosoma cruzi (strain CL Brener)) (UniProt Q4DSP6); experiment: Trypanosoma cruzi tyrosyl tRNA synthetase (TcYRS) _High Tyrosine SOP; assay type: functional; conditions: 30 µM; further: in the data most compounds retested in dose-response had high values
# T4 sequence (whole entry): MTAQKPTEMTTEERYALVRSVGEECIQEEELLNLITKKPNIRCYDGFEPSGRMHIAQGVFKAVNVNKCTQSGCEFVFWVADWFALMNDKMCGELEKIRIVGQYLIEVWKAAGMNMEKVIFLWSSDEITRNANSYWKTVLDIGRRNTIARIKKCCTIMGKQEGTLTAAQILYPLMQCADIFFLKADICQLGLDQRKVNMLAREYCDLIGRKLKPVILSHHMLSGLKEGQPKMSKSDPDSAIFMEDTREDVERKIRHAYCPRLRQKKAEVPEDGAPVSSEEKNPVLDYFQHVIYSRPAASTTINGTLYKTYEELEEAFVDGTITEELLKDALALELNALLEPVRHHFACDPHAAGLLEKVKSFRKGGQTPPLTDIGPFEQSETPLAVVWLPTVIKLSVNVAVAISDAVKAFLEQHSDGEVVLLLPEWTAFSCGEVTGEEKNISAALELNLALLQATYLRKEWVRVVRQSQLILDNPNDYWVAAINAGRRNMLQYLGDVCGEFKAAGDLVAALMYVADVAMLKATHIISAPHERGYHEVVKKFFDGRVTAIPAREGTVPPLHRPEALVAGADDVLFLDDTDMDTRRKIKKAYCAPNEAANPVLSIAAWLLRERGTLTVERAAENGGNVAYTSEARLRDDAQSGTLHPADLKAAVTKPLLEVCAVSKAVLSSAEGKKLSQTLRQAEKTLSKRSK
# [8] = biological target: T4, Tyrosyl-tRNA synthetase, putative (Trypanosoma cruzi (strain CL Brener)); experiment: Trypanosoma cruzi tyrosyl tRNA synthetase (TcYRS) SOP; assay type: functional; conditions: 30 µM
# [9] = biological target: Chromo domain-containing protein 1 (Saccharomyces cerevisiae (strain ATCC 204508 / S288c) (Baker's yeast)) (UniProt P32657); experiment: ScCHD-1 Enzyme Inhibition Assay; assay type: functional; conditions: 30 µM; further: in the data most compounds retested in dose-response had high values
# Sequence of Chromo domain-containing protein 1 (Saccharomyces cerevisiae (strain ATCC 204508 / S288c) (Baker's yeast)) (P32657 whole entry, the tested form may be a part): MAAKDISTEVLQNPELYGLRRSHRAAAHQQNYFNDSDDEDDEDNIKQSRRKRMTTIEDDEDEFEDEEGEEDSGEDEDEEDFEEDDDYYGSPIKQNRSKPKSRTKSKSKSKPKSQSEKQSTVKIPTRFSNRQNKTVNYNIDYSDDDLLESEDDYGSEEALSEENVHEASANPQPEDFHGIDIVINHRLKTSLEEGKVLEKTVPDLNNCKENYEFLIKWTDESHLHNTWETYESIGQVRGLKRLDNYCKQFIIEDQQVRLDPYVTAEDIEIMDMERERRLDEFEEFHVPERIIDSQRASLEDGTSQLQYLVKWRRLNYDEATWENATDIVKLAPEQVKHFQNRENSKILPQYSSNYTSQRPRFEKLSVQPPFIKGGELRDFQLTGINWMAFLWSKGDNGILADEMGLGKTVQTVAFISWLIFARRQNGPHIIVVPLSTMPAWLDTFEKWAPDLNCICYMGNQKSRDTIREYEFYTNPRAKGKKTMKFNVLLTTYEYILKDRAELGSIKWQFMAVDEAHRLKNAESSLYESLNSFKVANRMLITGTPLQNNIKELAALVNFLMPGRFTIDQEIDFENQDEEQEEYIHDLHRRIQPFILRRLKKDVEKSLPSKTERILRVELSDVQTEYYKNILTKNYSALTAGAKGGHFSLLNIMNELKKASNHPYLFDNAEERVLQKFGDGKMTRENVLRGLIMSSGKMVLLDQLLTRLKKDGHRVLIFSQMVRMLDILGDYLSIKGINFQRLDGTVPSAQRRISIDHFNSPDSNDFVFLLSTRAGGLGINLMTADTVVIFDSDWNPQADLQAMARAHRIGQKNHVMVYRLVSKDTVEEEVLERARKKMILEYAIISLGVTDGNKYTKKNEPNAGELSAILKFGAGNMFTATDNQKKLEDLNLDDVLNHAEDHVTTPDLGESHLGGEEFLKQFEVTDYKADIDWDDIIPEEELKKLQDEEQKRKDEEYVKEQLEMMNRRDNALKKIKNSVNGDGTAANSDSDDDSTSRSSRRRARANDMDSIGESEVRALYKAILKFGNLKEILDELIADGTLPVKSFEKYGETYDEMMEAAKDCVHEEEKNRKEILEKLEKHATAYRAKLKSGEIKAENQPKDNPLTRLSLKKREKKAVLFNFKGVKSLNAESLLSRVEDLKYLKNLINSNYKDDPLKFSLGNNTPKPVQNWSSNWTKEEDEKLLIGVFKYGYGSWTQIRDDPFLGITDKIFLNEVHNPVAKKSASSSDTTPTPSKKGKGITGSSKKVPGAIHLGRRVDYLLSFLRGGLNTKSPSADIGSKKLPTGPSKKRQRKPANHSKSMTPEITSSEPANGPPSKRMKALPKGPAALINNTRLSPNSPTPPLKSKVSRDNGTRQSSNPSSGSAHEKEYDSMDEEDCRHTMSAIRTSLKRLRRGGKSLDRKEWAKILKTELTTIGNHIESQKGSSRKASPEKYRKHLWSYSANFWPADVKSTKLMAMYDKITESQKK
Compound,Percent Effect [1] [%],Percent Effect [2] [%],Percent Effect [3] [%],Percent Effect [4] [%],Percent Effect (Trypanosoma cruzi) [%],Percent Effect [5] [%],Percent Effect [6] [%],Percent Effect (Homo sapiens) [%],Percent Effect [7] [%],Percent Effect [8] [%],Percent Effect [9] [%]
CS(=O)(=O)NCCCNC(=O)c1cccnc1O,-3.07,0,-3.83,-4.12,1.76,1.25,16.6,6.15,7.92,8.54,-4.62
COCCN1C(=O)[C@]2(CC[C@@H]3CN(C(=O)NC4CCCC4)C[C@@H]32)N=C1C,-2.35,8,-3.34,5.66,4.83,-52.5,6.84,-7.18,-7.29,10,-9.58
Cc1nccn1CCC1CCCCN1C(=O)c1ccc2[nH]nnc2c1 (stereo unspecified),-2.88,10.7,-0.957,10,2.63,16.7,9.59,7.47,3.83,6.17,-6.44
COc1ccnc(N2CCN(C(=O)Cc3ccc(C#N)cc3)CC2)n1,-3.03,13,-3.06,0.369,3.82,1.9,12.7,7.36,7.62,23.5,-7.06
O=C(C1CCCC1)N1CCN(Cc2nc(-c3ccco3)no2)CC1,-5.54,13.5,-5.37,16,3.99,-1.29,3.23,19.1,4.95,15.8,-4.84
CCS(=O)(=O)N1CCC[C@]2(C(=O)N(C)C)CN(c3ccccn3)C[C@@H]2C1,-6.08,5.33,2.98,0.0913,4.05,-50,10.1,-17,3.12,12.5,-5.8
CCN(CC1CCCO1)C(=O)Nc1ccc(F)cc1OC (stereo unspecified),-3.45,17.7,-6.96,10.6,6.14,3.8,4.5,-28.1,4.43,16.5,-7.51
CCS(=O)(=O)N1CCC(c2nnc(Cn3cccn3)n2C2CC2)CC1,-4.32,1.39,-35.4,-1,2.23,3.97,2.1,-11.4,2.1,7.69,-2.3
O=c1ccc(-c2cccs2)nn1CN1CCCCCC1,-4.24,-4,-3.16,2.9,3.54,-3.35,7.21,-1.68,7.41,10.3,-5.05
CN(C)c1nc2c(c(=O)[nH]1)CCN(C(=O)c1cccc3nccnc13)C2,1.03,18.2,-1.68,4.82,1.87,-33.1,19.1,29.3,8.6,16.1,-3.03
CCOC(=O)CCCNC(=O)CN1CCN(c2ncccn2)CC1,-2.22,7.79,-1.07,5.04,-3.64,-112,17.5,2.75,5.38,8.64,-0.631
